# From paper PMC4336329 (PLoS ONE, 2015)
# In all, about 310,000 compounds went through this assay and about 14,000 (4.5%) showed an effect of 50% or more. The effect is printed as a negative number. This is one part of a sample in which strong results are shown more often than they occur.
# Biological target: human ether-à-go-go-related gene (hERG) potassium channel (human, UniProt Q12809)
# Test: primary screen, population patch clamp on CHO cells stably expressing hERG; higher = less effect of the substance
# 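Further: peak tail current of the secondary pulse compared with the same well before compound.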
# human ether-à-go-go-related gene (hERG) potassium channel, sequence (Q12809 whole entry, looked up): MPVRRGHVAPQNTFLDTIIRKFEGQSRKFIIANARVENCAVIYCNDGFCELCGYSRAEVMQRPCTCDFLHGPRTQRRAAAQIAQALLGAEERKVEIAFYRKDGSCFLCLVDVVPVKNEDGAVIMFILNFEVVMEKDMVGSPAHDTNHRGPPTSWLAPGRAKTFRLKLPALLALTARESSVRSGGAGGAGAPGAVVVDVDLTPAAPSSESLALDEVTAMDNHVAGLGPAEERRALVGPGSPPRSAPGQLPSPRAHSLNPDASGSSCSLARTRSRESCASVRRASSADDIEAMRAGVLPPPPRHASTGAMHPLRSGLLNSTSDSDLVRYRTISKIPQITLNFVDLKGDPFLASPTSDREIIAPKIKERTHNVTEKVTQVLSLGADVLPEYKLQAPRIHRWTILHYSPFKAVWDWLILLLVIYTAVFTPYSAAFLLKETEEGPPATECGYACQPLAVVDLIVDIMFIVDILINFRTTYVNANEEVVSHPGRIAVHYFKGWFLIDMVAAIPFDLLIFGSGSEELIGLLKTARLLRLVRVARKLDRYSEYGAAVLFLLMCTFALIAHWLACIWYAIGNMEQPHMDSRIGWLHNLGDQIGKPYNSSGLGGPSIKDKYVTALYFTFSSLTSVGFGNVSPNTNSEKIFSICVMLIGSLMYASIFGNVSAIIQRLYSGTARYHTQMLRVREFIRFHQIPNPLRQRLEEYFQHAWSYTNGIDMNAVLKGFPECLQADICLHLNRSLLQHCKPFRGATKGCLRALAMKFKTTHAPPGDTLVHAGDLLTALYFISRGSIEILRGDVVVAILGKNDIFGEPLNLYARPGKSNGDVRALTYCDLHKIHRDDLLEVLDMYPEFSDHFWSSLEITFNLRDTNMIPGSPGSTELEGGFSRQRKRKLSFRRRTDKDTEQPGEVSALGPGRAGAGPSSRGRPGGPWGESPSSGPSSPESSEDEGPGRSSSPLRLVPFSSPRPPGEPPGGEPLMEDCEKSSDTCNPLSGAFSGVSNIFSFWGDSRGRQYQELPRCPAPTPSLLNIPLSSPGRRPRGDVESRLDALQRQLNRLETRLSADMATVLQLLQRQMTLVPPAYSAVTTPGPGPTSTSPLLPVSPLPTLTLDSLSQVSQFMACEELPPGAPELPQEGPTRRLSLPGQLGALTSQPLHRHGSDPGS
row,SMILES,"hERG current change (%, negative = inhibition) at 10uM"
1,COc1cccc(Cn2nc(C(=O)O)c3ccccc3c2=O)c1,9.63%
2,CCOc1nc(Nc2ccc(OC)cc2)nc(N2CCOCC2)n1,-4.52%
3,N#CC1=C(SCc2ccc(C#N)cc2)N=C(N)C(c2nc(-c3ccccc3)cs2)C12CCCCC2 (stereo not shown),12.3%
4,O=C(Nc1ccc[n+](CC(=O)c2cccc3ccccc23)c1)c1ccccc1.[Br-],-58.9%
5,CCCCOC(=O)Nc1cc(Cl)ccc1C,1.24%
6,COc1cccc(C(=O)Nc2cccc(-c3nnc(-c4ccccc4)o3)c2)c1,-4.18%
7,CCOC(=O)C1CCN(C(=O)c2sc3nc(C)nc(N4CCC(C)CC4)c3c2C)CC1,-52.7%
8,COC(=O)C1=CN(c2ccc(Cl)cc2)C=C(C(=O)OC)C1c1ccc([N+](=O)[O-])cc1,16.2%
9,CCn1cc(C2=NOC(C(=O)Nc3ccccc3C(=O)OC)C2)c(C)n1 (stereo not shown),-3.86%
10,O=C1/C(=C/c2ccccc2F)SC(=S)N1CC(=O)N1CCCCC1c1cccnc1 (stereo not shown),1.73%
11,COc1ccc2nc(SCC(N)=O)[nH]c2c1,-2.83%
12,CCN(CC)c1ccc2cc(-c3nc4ccccc4n3C)c(=O)oc2c1,22.9%
13,Cc1cc(NC(=O)COC(=O)CC2CCCC2)c([N+](=O)[O-])cc1C,9.34%
14,CC(C)CC(=O)Nc1nc2c(c(=O)[nH]1)CCCC2,17.9%
15,Cc1ccc(C(=O)N/C(=C\c2ccc(F)cc2)C(=O)NCc2ccncc2)cc1,-75.9%
16,CC(C)CC(=O)Nc1ccc2c(c1)nc(CCN1CCCCC1)n2C,-9.9%
17,CCCCC(CCC(=O)O)(C(=O)OCC)c1csc(Nc2ccc(C)cc2)n1 (stereo not shown),-0.891%
18,O=c1cc(-c2ccc([N+](=O)[O-])cc2)c2cc3c(cc2[nH]1)OCCO3,-12%
19,COc1ccc(Cl)cc1NC(=O)CN(C)C(=O)CCNC(=O)c1ccccc1OC,-9.08%
20,CC(=O)Nc1ccc(S(=O)(=O)NC2C3(C)CCC(C3)C2(C)C)cc1 (stereo not shown),16.9%
21,O=C(OCc1ccc([N+](=O)[O-])cc1)C1CCN(S(=O)(=O)c2ccccc2)CC1,-37.3%
22,O=C(NC(=S)N1CCN(c2ccc([N+](=O)[O-])cc2)CC1)c1ccccc1F,-25.8%

row,SMILES,"hERG current change (%, negative = inhibition) at 10uM"
1,CC(=O)Nc1nc(S(=O)(=O)c2ccc(C)cc2)c(Cl)s1,-8.1%
2,CCN(CC)CCNc1nc(-c2ccccc2)c2c(c1C#N)CC(C)(C)OC2,-66.4%
3,CCC1CCCCN1C(=O)c1cccc(S(=O)(=O)Nc2cc(C(F)(F)F)ccc2Cl)c1 (stereo not shown),2.59%
4,COc1cc(C(=O)N2CCN(c3ccccc3OC)CC2)c([N+](=O)[O-])cc1OC,18.5%
5,CN(C)C(CNC(=O)c1ccccc1OCc1ccc(Cl)cc1)c1ccco1 (stereo not shown),-60.3%
6,CC(NCc1cc(Br)ccc1OCC(N)=O)C12CC3CC(CC(C3)C1)C2.Cl (stereo not shown),-55.8%
7,COC(=O)c1sccc1NC(=S)Nc1cc(OC)ccc1OC,30.4%
8,COc1ccc2cc(-c3[nH]ncc3CN3C[C@@H]4CCC[C@H]3C4)ccc2c1,-58.7%
9,COc1ccc(-c2c3c(=O)n(C)c(=O)n(C)c3cn2N2CCOCC2)cc1,-52.3%
10,CCc1cc2cc3c(cc2nc1SCC(=O)N1CCN(C(=O)c2ccco2)CC1)OCO3,-28.7%
11,CN(c1ccc(C(=O)Nc2cccnc2)cc1)S(=O)(=O)c1ccccc1,-14.9%
12,Brc1ccc(OCc2cn3ccccc3n2)cc1,-7.75%
13,O=C(NCC(O)c1ccc([N+](=O)[O-])cc1)c1cccc(S(=O)(=O)N2CCOCC2)c1 (stereo not shown),-13%
14,O=C(NCc1cccs1)C1CCCN1C(=O)Nc1ccccc1 (stereo not shown),21%
15,CCN(CC)CCCn1c(SCC(=O)Nc2cccc(F)c2)nnc1-c1ccoc1C,-68.2%
16,Cc1ccc(C(=O)c2oc3ccccc3c2N)cc1,-7.77%
17,COCCn1c(SCC(=O)Nc2c(C)n(C)n(-c3ccccc3)c2=O)nnc1-c1ccncc1,5.95%
18,OC(COc1ccc(OCC(O)CN2CCN(Cc3ccccc3)CC2)cc1)CN1CCN(Cc2ccccc2)CC1 (stereo not shown),5.65%
19,CCC(C)NC(=O)COc1ccccc1[N+](=O)[O-] (stereo not shown),16%
20,CN(C(=O)CSc1nc2cc(C(=O)O)ccc2c(=O)n1Cc1ccccc1)C1CCS(=O)(=O)C1 (stereo not shown),37.8%
21,COc1ccc(OCCCCn2c(CO)nc3ccccc32)cc1,-24.5%
22,O=C(Nc1ccccc1Cl)N1CCN(C/C=C/c2ccccc2)CC1,-25.9%

row,SMILES,"hERG current change (%, negative = inhibition) at 10uM"
1,O=C(O)CCCCCNC(=O)c1ccccc1,8.89%
2,COc1ccc(-c2[nH]ncc2[C@@H]2C[C@H]3CN(Cc4ccccc4C)C(=O)[C@]34CCCN24)cc1,-51.7%
3,CNC(=O)NNC(=O)c1csc(Cc2c(Cl)sc3ccc(Cl)cc23)n1,-52.1%
4,Cc1ccc(CSCc2ccc(C(=O)NC3CCCC3)o2)cc1,-18.2%
5,Cc1cc(C)n2nc(C(=O)Nc3ccc4c(c3)OCO4)nc2n1,-1.25%
6,COc1cc2c(cc1OC)C(C)N(C(=O)/C=C/c1cc(OC)c(OC)c(OC)c1)CC2 (stereo not shown),7.57%
7,COc1cccc(/C=N/NC(=O)CN2CC(c3ccccc3)CC2=O)c1O (stereo not shown),-9.13%
8,O=C(c1cc(=O)[nH]c2ccccc12)N1CCN(c2ccc([N+](=O)[O-])cc2)CC1,-65.1%
9,CO/N=C(\C(=O)N[C@@H]1C(=O)N2C(C(=O)[O-])=C(COC(N)=O)CS[C@H]12)c1ccco1.[Na+],18.9%
10,Nc1nnc(SCC(=O)Nc2cccc(S(=O)(=O)N3CCOCC3)c2)s1,24.1%
11,CCN(CC)CC(O)Cn1c2ccccc2c2ccccc21 (stereo not shown),-16%
12,COc1cccc(NC(=O)CSc2nnc(-c3ccoc3C)n2-c2ccccc2)c1,-85.7%
13,CCOC(=O)C1CCCN(CCC(=O)Nc2ccccc2C)C1.Cl (stereo not shown),12.5%
14,NC(=O)c1ccc(-c2nnn(CC(=O)Nc3cccc(S(=O)(=O)N4CCCC4)c3)n2)cc1,4.54%
15,O=C(COC(=O)[C@@H]1CCCN1S(=O)(=O)c1ccccc1F)Nc1ccc(OC(F)F)cc1,-61.7%
16,CN1CCN(CCOc2cccc(Cl)c2)CC1.Cl,1.19%
17,CCOC(=O)N1CCN(CC(=O)Nc2c(C(=O)OC)[nH]c3ccccc23)CC1,-10.2%
18,COc1cc2[nH]c(=O)c(C(=O)NCCCN3CCOCC3)c(O)c2cc1OC.Cl,9.48%
19,COC(=O)c1ccccc1NC(=O)N1CCN(C/C=C/c2ccccc2)CC1,-45.1%
20,Cc1ccccc1NC(=O)CN1C(=O)CSc2ccccc21,17.3%
21,COc1cc2nc(N(CCN(C)C)C(=O)c3ccc4ccccc4c3)sc2cc1OC.Cl,-40.8%
22,O=C(NCCCn1ccnc1)c1cc([N+](=O)[O-])cc([N+](=O)[O-])c1,-4.05%

row,SMILES,"hERG current change (%, negative = inhibition) at 10uM"
1,COc1cc2c(cc1OC)CN(C(=O)CNC(=O)c1ccc(OC(F)F)cc1)CC2,-52.5%
2,S=C(NCCCN1CCOCC1)Nc1ccc(-c2nc3ccccc3[nH]2)cc1,-11.7%
3,COc1ccc(Cl)cc1NC(=O)C(C)N1CCc2ccccc21 (stereo not shown),23.9%
4,O=[N+]([O-])c1cccc(-c2ccc(SCc3ccccn3)nn2)c1,-6.25%
5,O=C(Nc1ccnn1C1CCN(Cc2cccc(O)c2)CC1)C1CCCC1,-36.5%
6,CN1C=CC2=C(C#N)C(N)C(C#N)(C#N)[C@H](c3ccccc3)[C@H]2C1 (stereo partly shown),-4.67%
7,O=C(Cc1ccccc1)N1CCC(c2nc3ccccc3[nH]2)CC1,-18.9%
8,Cn1c(=O)oc2cc(S(=O)(=O)N3CCC(C(=O)NCc4ccccc4)CC3)ccc21,-6.54%
9,COc1ccccc1NC(=O)Cn1cnc2c(nc3n2CCCCC3)c1=O,-11.4%
10,O=C(Nc1ncc(Br)s1)C1CCCN1S(=O)(=O)c1cccc2cccnc12 (stereo not shown),-3.36%
11,COc1ccc(-c2nnc(SCC(=O)c3cc(C)n(Cc4cccs4)c3C)o2)cc1,5.36%
12,Cc1ccc(NC(=S)N2CCN(S(=O)(=O)c3ccccc3)CC2)cc1C,11.6%
13,O=C1CC(N2CCN(C3CC(=O)N(CCc4ccccc4)C3=O)CC2)C(=O)N1CCc1ccccc1 (stereo not shown),-6.78%
14,CC(=O)c1ccc(N2CCN(CC(O)c3ccccc3)CC2)cc1 (stereo not shown),-11.6%
15,CCOc1ccc(N2CC(C(=O)N3CCCCC3)CC2=O)cc1 (stereo not shown),18.6%
16,CCN(Cc1ccccc1)C(=O)CN1C(=O)COc2ccc(S(=O)(=O)N3CCCCCC3)cc21,-8.9%
17,O=c1[nH]nc(Cc2ccccc2)c2ccccc12,4.16%
18,O=S(=O)(c1ccc(F)c(F)c1)N1CCN(Cc2ccc3c(c2)OCO3)CC1,-51.4%
19,Cc1ccc2occ(CN3CC4CC(C3)c3cccc(=O)n3C4)c(=O)c2c1 (stereo not shown),-63.9%
20,O=C(Cn1cc2c(n1)CCCC2)NC1CCN(Cc2ccccc2)CC1,-8.32%
21,Cc1[nH]c(-c2ccc(F)cc2)cc1C(=O)N1CCN(c2cccc(Cl)c2)CC1,-12%
22,O=C(c1ccc([N+](=O)[O-])cc1)N1CCN(C(=O)c2cccnc2)CC1,-15.7%
